Assay results taken from PubChem BioAssay (EPA / NIEHS).
Values joined by “and” are separate entries in the source; they are usually repeats but may differ in a detail not shown here. Identical values can stand only once. Some compounds were tested as several samples or in several runs, with calls that do not always agree. Active and inactive are the calls of the source. How the source made its calls, unless noted: active means hit-call score of the fitted dose curve at least 0.9, where 1 is the maximum; inactive means score below 0.9.

Legend:
[1] = read-out: Interleukin-1 alpha (IL1a), IL1A (gene 3552); assay: BSK_LPS_IL1a: BioMAP Diversity Plus: LPS Assay for Interleukin-1 alpha (IL1a) Biomarker Activity (AID 2283080); conditions: primary human HUVEC with PBMC; actives raise or lower the signal
Procedure, shortened: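 ELISA read-out of IL-1 alpha from a human primary vascular co-culture (endothelium plus PBMC) under LPS, sampled 24 hours post-dosing. Activity was fitted in both directions relative to DMSO controls.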

[2] = read-out: Monocyte Chemoattractant Protein-1 (MCP1), CCL2 (gene 6347); assay: BSK_LPS_MCP1: BioMAP Diversity Plus: LPS Assay for Monocyte Chemoattractant Protein-1 (MCP1) Biomarker Activity (AID 2283081); conditions: primary human HUVEC with PBMC; actives raise or lower the signal
Procedure, shortened: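 Human endothelial–PBMC co-cultures were dosed with chemical, then LPS-driven MCP-1 levels were quantified by ELISA at 24 h. Activity in either direction was fitted versus DMSO negative control.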

[3] = BSK_LPS_PGE2: BioMAP Diversity Plus: LPS Assay for Prostaglandin E2 (PGE2) Biomarker Activity (AID 2283082); conditions: primary human HUVEC with PBMC; actives raise or lower the signal;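 on AC50: secreted prostaglandin E2 measured by ELISA in LPS-stimulated co-culture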
Procedure, shortened: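 PGE2 release measured by ELISA in an LPS-activated co-culture of human umbilical vein endothelial cells and peripheral blood mononuclear cells, read at 24 h post-dosing. DMSO served as baseline for bidirectional curve fitting.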

[4] = read-out: Macrophage colony-stimulating factor (MCSF), CSF1 (gene 1435); assay: BSK_LPS_MCSF: BioMAP Diversity Plus: LPS Assay for Macrophage colony-stimulating factor (MCSF) Biomarker Activity (AID 2283083); conditions: primary human HUVEC with PBMC; actives raise or lower the signal
Procedure, shortened: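 ELISA readout of M-CSF after 24 h compound exposure in a human endothelial/PBMC co-culture. Activity, in either direction, is fitted relative to DMSO vehicle.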

[5] = read-out: Tissue Factor, F3 (gene 2152); assay: BSK_LPS_TissueFactor: BioMAP Diversity Plus: LPS Assay for Tissue Factor Biomarker Activity (AID 2283084); conditions: primary human HUVEC with PBMC; actives raise or lower the signal
Procedure, shortened: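 ELISA signal for cell-surface Tissue Factor (CD142) was read 24 h after compound dosing of an LPS-stimulated human endothelial–PBMC primary co-culture. Gain or loss of signal was scored relative to DMSO.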

[6] = read-out: Tumor necrosis factor (Homo sapiens) (UniProt P01375); assay: BSK_LPS_TNFa: BioMAP Diversity Plus: LPS Assay for Tumour Necrosis Factor alpha (TNFa) Biomarker Activity (AID 2283085); conditions: primary human HUVEC with PBMC; actives raise or lower the signal;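 on AC50: TNFa protein level quantified by ELISA in the co-culture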
Procedure, shortened: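 TNFa was quantified by ELISA in LPS-activated co-cultures of human endothelial cells and PBMC, 24 h post-dosing. Both increases and decreases versus DMSO were fitted.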

[7] = read-out: Vascular cell adhesion molecule 1 (VCAM1), VCAM1 (gene 7412); assay: BSK_LPS_VCAM1: BioMAP Diversity Plus: LPS Assay for Vascular cell adhesion molecule 1 (VCAM1) Biomarker Activity (AID 2283086); conditions: primary human HUVEC with PBMC; actives raise or lower the signal
Procedure, shortened: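 VCAM-1 quantified by ELISA in an LPS-activated co-culture of human endothelial cells and peripheral blood mononuclear cells, read 24 h post-treatment. Fitted in both directions versus DMSO; parallel SRB staining flags overt cytotoxicity.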

[8] = read-out: CD38, CD38 (gene 952); assay: BSK_SAg_CD38: BioMAP Diversity Plus: SAg Assay for CD38 Biomarker Activity (AID 2283087); conditions: primary human HUVEC with PBMC; actives raise or lower the signal
Procedure, shortened: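 CD38 quantified by ELISA (fluorescence) in a superantigen-activated endothelial cell–PBMC co-culture at 24 h post-dose. Activity fitted in both directions relative to DMSO; parallel SRB and Alamar Blue cytotoxicity read-outs.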

[9] = read-out: CD40, CD40 (gene 958); assay: BSK_SAg_CD40: BioMAP Diversity Plus: SAg Assay for CD40 Biomarker Activity (AID 2283088); conditions: primary human HUVEC with PBMC; actives raise or lower the signal
Procedure, shortened: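 Compounds were dosed onto a human primary endothelial–PBMC co-culture, and after 24 h CD40 was quantified by ELISA using a fluorescence signal. Activity in either direction was fitted relative to DMSO.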

[10] = read-out: CD69, CD69 (gene 969); assay: BSK_SAg_CD69: BioMAP Diversity Plus: SAg Assay for CD69 Biomarker Activity (AID 2283089); conditions: primary human HUVEC with PBMC; actives raise or lower the signal;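 on AC50: cell surface CD69 protein quantified by ELISA with fluorescence detection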
Procedure, shortened: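 ELISA, fluorescence read-out: CD69 on human umbilical vein endothelial cell + PBMC co-culture, 24 h post-dosing. Gain or loss of signal fitted bidirectionally against DMSO baseline.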

[11] = read-out: Monocyte Chemoattractant Protein-1 (MCP1), CCL2 (gene 6347); assay: BSK_SAg_MCP1: BioMAP Diversity Plus: SAg Assay for Monocyte Chemoattractant Protein-1 (MCP1) Biomarker Activity (AID 2283090); conditions: primary human HUVEC with PBMC; actives raise or lower the signal
Procedure, shortened: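 Values derive from bidirectional fitting of ELISA-measured MCP1 against DMSO controls. Readings were taken 24 h after dosing human vascular endothelial cells co-cultured with peripheral blood mononuclear cells under superantigen stimulation.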

[12] = read-out: E-selectin (Homo sapiens) (UniProt P16581); assay: BSK_SAg_Eselectin: BioMAP Diversity Plus: SAg Assay for Eselectin Biomarker Activity (AID 2283091); conditions: primary human HUVEC with PBMC; actives raise or lower the signal
Procedure, shortened: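 Co-culture: HUVEC + PBMC. Dose compound; 24 h. ELISA for E-selectin. Bidirectional fit vs DMSO.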

[13] = read-out: Monokine induced gamma interferon (MIG), CXCL9 (gene 4283); assay: BSK_SAg_MIG: BioMAP Diversity Plus: SAg Assay for Monokine induced gamma interferon (MIG) Biomarker Activity (AID 2283092); conditions: primary human HUVEC with PBMC; actives raise or lower the signal
Procedure, shortened: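 ELISA readout of MIG/CXCL9; primary human umbilical vein endothelial cells co-cultured with peripheral blood mononuclear cells; 24 h post-dose; gain/loss fit vs DMSO baseline.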

[14] = BSK_SAg_PBMCCytotoxicity: PBMC Cytotoxicity Assessment in the BioMAP Diversity Plus: SAg Assay (AID 2283093); conditions: primary human HUVEC with PBMC;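 further: PBMC viability measured as Alamar Blue reduction fluorescence at 546/580 nm; fitted both ways against DMSO so a hit may be loss or gain of signal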;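 on AC50: PBMC superantigen activated with SEB plus TSST-1 one hour after compound addition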
Procedure, shortened: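 Alamar Blue reduction (6 h, 546/580 nm) reports PBMC cytotoxicity after 90 h superantigen activation (SEB, TSST-1; 20 ng/mL final each) with 1 h compound pre-treatment. Gain or loss of signal fitted versus DMSO.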

[15] = read-out: Interleukin-8 (IL8), CXCL8 (gene 3576); assay: BSK_SAg_IL8: BioMAP Diversity Plus: SAg Assay for Interleukin-8 (IL8) Biomarker Activity (AID 2283094); conditions: primary human HUVEC with PBMC; actives raise or lower the signal
Procedure, shortened: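 ELISA readout of IL-8 from a superantigen-activated endothelial/PBMC primary human co-culture, taken 24 h post-dosing and fitted in both directions against DMSO; parallel SRB total-protein staining flags overt cytotoxicity.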

[16] = BSK_SAg_Proliferation: Cell Proliferation Assessment in the BioMAP Diversity Plus: SAg Assay (AID 2283095); conditions: primary human HUVEC with PBMC;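 further: relative cell number as total protein by SRB absorbance in sub-confluent culture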
Procedure, shortened: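 Relative cell number in the endothelial cell/PBMC co-culture was quantified at 96 h by SRB staining (0.1% SRB, 10% TCA fixation, read at 560 nm). Curves were fitted in both directions relative to DMSO baseline.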

[17] = BSK_SAg_SRB: Viability Assessment in the BioMAP Diversity Plus: SAg Assay (AID 2283096); conditions: primary human HUVEC with PBMC;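 further: cells read one day after compound addition; hits may be either gain or loss of signal compared with DMSO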
Procedure, shortened: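 This overt-cytotoxicity endpoint quantifies protein in human endothelial/PBMC co-cultures at 24 h using SRB absorbance (560 nm) after trichloroacetic acid fixation. Values reflect signal change from the DMSO negative control, fitted bidirectionally.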

[18] = biological target: human CYP2D6, CYP2D6 (gene 1565) (UniProt P10635); assay: NVS_ADME_hCYP2D6: NovaScreen (NVS) CYP450-related Enzyme Activity (ADME) Assay for human CYP2D6 (AID 2283107; active means hit-call score of the fitted dose curve at least 0.9, where 1 is the maximum)
Chain of human CYP2D6, CYP2D6 (gene 1565) (P10635 whole entry, looked up): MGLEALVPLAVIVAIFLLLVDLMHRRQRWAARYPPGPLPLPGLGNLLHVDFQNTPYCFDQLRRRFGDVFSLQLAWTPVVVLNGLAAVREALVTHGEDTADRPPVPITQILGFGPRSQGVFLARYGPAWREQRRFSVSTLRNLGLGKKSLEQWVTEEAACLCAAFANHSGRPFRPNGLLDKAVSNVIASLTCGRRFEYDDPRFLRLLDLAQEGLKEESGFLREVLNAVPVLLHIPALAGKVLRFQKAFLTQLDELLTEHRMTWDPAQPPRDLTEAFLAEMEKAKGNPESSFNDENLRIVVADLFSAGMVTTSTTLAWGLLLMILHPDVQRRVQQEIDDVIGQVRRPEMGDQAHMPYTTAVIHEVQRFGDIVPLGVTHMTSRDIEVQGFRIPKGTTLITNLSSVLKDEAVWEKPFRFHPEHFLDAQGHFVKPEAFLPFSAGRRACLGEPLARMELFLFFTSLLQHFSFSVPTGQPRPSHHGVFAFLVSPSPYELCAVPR
Procedure, shortened: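 Insect-cell recombinant enzyme + fluorogenic substrate, cell-free; 1 h incubation; fluorescence intensity readout. Acetonitrile = neg. ctrl/baseline. Single-point 10 uM, duplicate; follow-up concentration series.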

Measured: AC50

Chain of E-selectin (Homo sapiens) (P16581 whole entry, looked up): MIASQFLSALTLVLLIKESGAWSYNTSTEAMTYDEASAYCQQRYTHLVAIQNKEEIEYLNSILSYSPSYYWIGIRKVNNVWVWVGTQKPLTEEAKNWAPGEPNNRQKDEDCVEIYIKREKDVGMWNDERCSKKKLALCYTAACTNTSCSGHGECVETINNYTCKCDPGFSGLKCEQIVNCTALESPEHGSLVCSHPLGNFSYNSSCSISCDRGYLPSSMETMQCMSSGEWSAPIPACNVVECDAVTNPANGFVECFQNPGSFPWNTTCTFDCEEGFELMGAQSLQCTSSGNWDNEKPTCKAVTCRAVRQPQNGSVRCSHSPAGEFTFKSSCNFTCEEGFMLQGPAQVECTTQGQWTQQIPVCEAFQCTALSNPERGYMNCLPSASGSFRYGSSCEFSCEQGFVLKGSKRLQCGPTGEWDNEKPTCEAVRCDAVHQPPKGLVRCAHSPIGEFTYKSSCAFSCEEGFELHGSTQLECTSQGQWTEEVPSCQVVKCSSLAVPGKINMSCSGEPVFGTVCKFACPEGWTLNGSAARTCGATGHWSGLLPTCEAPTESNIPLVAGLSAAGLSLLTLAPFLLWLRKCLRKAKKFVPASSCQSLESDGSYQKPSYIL
Chain of Tumor necrosis factor (Homo sapiens) (P01375 whole entry, looked up): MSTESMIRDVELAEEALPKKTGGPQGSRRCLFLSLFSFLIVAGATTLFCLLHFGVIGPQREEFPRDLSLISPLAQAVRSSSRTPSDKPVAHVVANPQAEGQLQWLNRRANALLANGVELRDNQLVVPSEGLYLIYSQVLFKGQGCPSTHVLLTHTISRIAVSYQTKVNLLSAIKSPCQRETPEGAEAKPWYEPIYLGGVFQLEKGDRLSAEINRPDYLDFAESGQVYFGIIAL

C=CC(=O)OCCC(F)(F)C(F)(F)C(F)(F)C(F)(F)F
inactive: [1] | [2] | [3] | [4] | [5] | [6] | [13] | [17]
active: [5] 30 µM | [7] 32.7 µM and 15.7 µM | [8] 47.8 µM and 30 µM | [9] 30 µM | [10] 28 µM and 30.9 µM | [11] 19.4 µM and 14.4 µM | [12] 40.1 µM and 40 µM | [14] 30 µM | [15] 33 µM and 30.1 µM | [16] 30 µM

O=C(Cl)C(F)(F)C(F)(F)C(F)(F)C(F)(F)C(F)(F)C(F)(F)C(F)(F)F
not listed: [10] | [18]
inactive: all other assays above

O=S(=O)(O)CCC(F)(F)C(F)(F)C(F)(F)C(F)(F)C(F)(F)C(F)(F)C(F)(F)C(F)(F)F
active: [1] 47.3 µM and 44.8 µM | [3] 30 µM and 40.9 µM | [4] 51.4 µM | [6] 47.1 µM | [7] 5.95 µM | [8] 15.6 µM
inactive: [2] | [4] | [5] | [6] | [7] | [8] | [9] | [11] | [12] | [13] | [14] | [15] | [16] | [17]

O=C=Nc1cccc2c(N=C=O)cccc12
not listed: [10] | [18]
inactive: all other assays above

FC(F)(F)C(F)(F)C(F)(F)CC1CO1 (configuration not stated)
not listed: [18]
inactive: all other assays above

CCN(CCO)S(=O)(=O)C(F)(F)C(F)(F)C(F)(F)C(F)(F)C(F)(F)C(F)(F)C(F)(F)C(F)(F)F
inactive: [3] | [4] | [6] | [10] | [12] | [13] | [15]
active: [1] 23.7 µM and 5.83 µM | [4] 7.7 µM | [5] 10.8 µM and 15 µM | [7] 30 µM and 35.9 µM | [8] 35.9 µM and 29.9 µM | [9] 22.8 µM and 46 µM | [10] 9.85 µM | [11] 18.8 µM and 18.3 µM | [14] 39.9 µM and 22.9 µM | [16] 23.6 µM and 18.6 µM | [17] 30 µM and 27.9 µM

CCOC(=O)CC(=O)C(F)(F)C(F)(F)F
not listed: [18]
inactive: all other assays above

NC(=O)C(F)(F)C(F)(F)C(F)(F)C(F)(F)C(N)=O
active: [4] 0.393 µM
inactive: [1] | [3] | [4] | [5] | [6] | [7] | [8] | [9] | [10] | [11] | [12] | [13] | [14] | [15] | [16] | [17]

OCC(F)(F)C(F)(F)C(F)(F)C(F)(F)C(F)(F)C(F)(F)CO
active: [6] 1.9 µM
inactive: [1] | [2] | [3] | [4] | [5] | [6] | [7] | [8] | [9] | [10] | [11] | [12] | [13] | [14] | [15] | [16] | [17]

CCN(CC)c1ccc(C=O)c(O)c1
not listed: [18]
inactive: all other assays above

C=CC(=O)OCC(F)(F)C(F)(F)C(F)(F)C(F)(F)C(F)(F)C(F)(F)C(F)(F)C(F)F
inactive: [1] | [2] | [3] | [4] | [5] | [6] | [7] | [8] | [9] | [10] | [11] | [12] | [13] | [15] | [17]
active: [3] 13.9 µM | [9] 18.1 µM | [12] 30 µM | [14] 26.8 µM and 16.6 µM | [15] 20.8 µM | [16] 36.8 µM and 27.1 µM

CC1=CC2C3C=CC(C3)C2C1C (configuration not stated)
active: [6] 31.3 µM | [18] 2.84 µM
not listed: [10]
inactive: all other assays above
